From PubChem BioAssay (EPA / NIEHS)
Where “and” joins values, the source holds several entries; their conditions need not be identical. Identical values can stand only once. Some structures have more than one record in an assay (separate samples or runs), and their calls can disagree. Calls of active or inactive are those of the source. Rule for the calls: active = hit-call score of the fitted dose curve at least 0.9, where 1 is the maximum; inactive = score below 0.9.

Key:
[1] = ATG_CRE_CIS: Attagene CIS-FACTORIAL HepG2 Assay for human cAMP Responsive Element (CRE) binding protein 3 (AID 2282926); details: HepG2 CRE cis-reporter, Attagene multiplexed mRNA; actives raise or lower the signal
How it was run: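 Human liver HepG2, transient MRTU transfection, 24 h compound exposure. Total RNA → oligo(dT) RT → PCR → 6-FAM primer extension → HpaI cut → CE. Activity called both directions vs DMSO.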

[2] = biological target: CCAAT/enhancer-binding protein beta (Homo sapiens) (UniProt P17676); assay: ATG_C_EBP_CIS: Attagene CIS-FACTORIAL HepG2 Assay for human CCAAT/Enhancer Binding Protein (C/EBP) beta (AID 2282927); details: HepG2 Attagene cis-factorial transcription factor reporter; actives raise or lower the signal
Sequence of CCAAT/enhancer-binding protein beta (Homo sapiens) (P17676 whole entry, looked up): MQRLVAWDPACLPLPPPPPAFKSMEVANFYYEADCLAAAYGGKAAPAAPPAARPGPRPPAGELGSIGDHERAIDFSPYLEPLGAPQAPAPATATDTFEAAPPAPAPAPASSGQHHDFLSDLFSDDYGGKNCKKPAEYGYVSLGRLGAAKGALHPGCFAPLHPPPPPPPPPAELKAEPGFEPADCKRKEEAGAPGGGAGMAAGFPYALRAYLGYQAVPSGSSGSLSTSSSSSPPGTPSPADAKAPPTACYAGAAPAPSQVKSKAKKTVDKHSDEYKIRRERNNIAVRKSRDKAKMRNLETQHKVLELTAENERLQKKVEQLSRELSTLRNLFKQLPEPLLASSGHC
How it was run: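 HepG2, transient MRTU transfection, 24 h treatment. RT-PCR plus CE fluorescence; DMSO negative control, bidirectional fit.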

[3] = ATG_CMV_CIS: Attagene CIS-FACTORIAL HepG2 Assay for human CMV (Internal Marker) (AID 2282928); details: HepG2 CMV promoter reporter, transcription factor profiling; actives raise or lower the signal;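 note: endpoint acts as a background internal control marker rather than a target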
How it was run: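 Endogenous transcription factor activity read in HepG2 via transfected cis-promoter reporter units. After 24 h dosing, reporter mRNA measured by RT-PCR/capillary electrophoresis; gain or loss of signal fit relative to DMSO.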

[4] = ATG_DR4_LXR_CIS: Attagene CIS-FACTORIAL HepG2 Assay for human Liver X Receptor (LXR), DR4 submotif (AID 2282929); details: HepG2 Attagene DR4 cis-reporter, mRNA transcription; actives raise or lower the signal
How it was run: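 HepG2, transient MRTU transfection, cis-element (DR4) promoter; 24 h compound exposure; total RNA → oligo(dT) RT → PCR → 6-FAM primer extension → HpaI cut → CE. Gain/loss vs DMSO, bidirectional fit.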

[5] = biological target: Aryl hydrocarbon receptor (Homo sapiens) (UniProt P35869); assay: ATG_Ahr_CIS: Attagene CIS-FACTORIAL HepG2 Assay for human Aryl Hydrocarbon Receptor (Ahr) (AID 2282930); details: HepG2 AhR cis-factorial reporter transcription; actives raise or lower the signal
Sequence of Aryl hydrocarbon receptor (Homo sapiens) (P35869 whole entry, looked up): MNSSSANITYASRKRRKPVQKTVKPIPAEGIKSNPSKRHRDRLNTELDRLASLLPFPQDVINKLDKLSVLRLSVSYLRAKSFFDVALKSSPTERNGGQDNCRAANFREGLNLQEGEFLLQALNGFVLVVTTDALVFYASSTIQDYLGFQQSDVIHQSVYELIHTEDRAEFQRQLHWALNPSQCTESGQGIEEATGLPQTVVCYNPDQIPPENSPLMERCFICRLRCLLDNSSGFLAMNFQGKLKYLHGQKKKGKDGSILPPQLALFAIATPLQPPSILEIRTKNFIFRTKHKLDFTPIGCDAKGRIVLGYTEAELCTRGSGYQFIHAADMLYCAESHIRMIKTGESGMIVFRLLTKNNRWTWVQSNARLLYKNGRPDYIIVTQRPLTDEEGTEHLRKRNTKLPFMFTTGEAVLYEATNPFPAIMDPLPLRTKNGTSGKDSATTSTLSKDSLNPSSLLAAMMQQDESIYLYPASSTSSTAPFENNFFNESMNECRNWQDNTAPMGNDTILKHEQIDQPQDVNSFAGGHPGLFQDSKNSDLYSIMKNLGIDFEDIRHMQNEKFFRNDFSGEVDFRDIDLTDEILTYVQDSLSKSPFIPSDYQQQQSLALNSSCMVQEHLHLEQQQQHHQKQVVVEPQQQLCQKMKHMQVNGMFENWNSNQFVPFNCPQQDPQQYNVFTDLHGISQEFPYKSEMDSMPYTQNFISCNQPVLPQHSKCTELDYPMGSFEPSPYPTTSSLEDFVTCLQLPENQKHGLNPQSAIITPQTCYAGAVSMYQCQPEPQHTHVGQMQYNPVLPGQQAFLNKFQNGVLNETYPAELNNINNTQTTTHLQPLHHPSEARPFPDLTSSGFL
How it was run: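 Endogenous factor activity is tracked through cis-promoter reporter units transfected into HepG2 cells. Transcript levels at 24 h are read by fluorescent RT-PCR and capillary electrophoresis, with activity in either direction scored relative to DMSO.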

[6] = ATG_AP_1_CIS: Attagene CIS-FACTORIAL HepG2 Assay for human Activator Protein 1 (AP-1) (AID 2282931); details: HepG2 Attagene cis-factorial AP-1 reporter mRNA; actives raise or lower the signal
How it was run: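 Transient MRTU transfection of HepG2 → 24 h chemical treatment → RNA isolation, RT-PCR, 6-FAM labelling, HpaI digest → capillary electrophoresis. Fit: bidirectional, DMSO negative control.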

[7] = ATG_AP_2_CIS: Attagene CIS-FACTORIAL HepG2 Assay for human Activator Protein 2 (AP-2) (AID 2282932); details: HepG2 AP-2 cis-reporter, Attagene transcription factor profiling; actives raise or lower the signal
How it was run: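 Multiplexed mRNA reporter assay in HepG2: cis-regulated units report endogenous factor activity after 24 h treatment. Fluorescence from capillary electrophoresis of RT-PCR products gives the signal, with DMSO as baseline.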

[8] = ATG_BRE_CIS: Attagene CIS-FACTORIAL HepG2 Assay for human Bone Morphogenetic Protein (BMP) Response Element (BRE) (AID 2282933); details: HepG2 BMP response element reporter, Attagene transcription factor profiling; actives raise or lower the signal
How it was run: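 A HepG2 multiplex reporter system measured inducible reporter mRNA 24 h post-dosing. Detection: RT-PCR, 6-FAM primer extension, HpaI digestion, capillary electrophoresis. Activity fitted bidirectionally relative to DMSO.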

[9] = biological target: Retinoic acid receptor alpha (Homo sapiens) (UniProt P10276); assay: ATG_DR5_RAR_CIS: Attagene CIS-FACTORIAL HepG2 Assay for human Retinoic Acid Receptor Alpha (RARE), DR5 submotif (AID 2282934); details: HepG2 Attagene cis-factorial RARE DR5 reporter, mRNA; actives raise or lower the signal
Sequence of Retinoic acid receptor alpha (Homo sapiens) (P10276 whole entry, looked up): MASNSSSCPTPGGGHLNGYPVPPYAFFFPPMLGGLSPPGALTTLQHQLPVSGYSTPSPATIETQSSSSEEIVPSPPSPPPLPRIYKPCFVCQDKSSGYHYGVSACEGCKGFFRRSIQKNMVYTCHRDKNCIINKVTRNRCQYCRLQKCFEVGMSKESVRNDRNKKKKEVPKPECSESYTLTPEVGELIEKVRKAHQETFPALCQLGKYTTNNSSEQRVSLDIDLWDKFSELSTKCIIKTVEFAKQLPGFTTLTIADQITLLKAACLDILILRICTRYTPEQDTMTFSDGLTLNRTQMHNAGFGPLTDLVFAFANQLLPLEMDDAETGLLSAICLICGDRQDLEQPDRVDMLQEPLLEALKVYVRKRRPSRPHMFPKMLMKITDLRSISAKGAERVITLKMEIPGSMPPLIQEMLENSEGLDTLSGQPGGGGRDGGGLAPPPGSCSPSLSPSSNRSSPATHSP
How it was run: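 After 24 h of chemical exposure, transiently transfected HepG2 cells were lysed for total RNA; the DR5-regulated reporter transcript was quantified via RT-PCR and capillary electrophoresis, with activity fitted bidirectionally against DMSO.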

[10] = biological target: Transcription factor E2F1 (Homo sapiens) (UniProt Q01094); assay: ATG_E2F_CIS: Attagene CIS-FACTORIAL HepG2 Assay for human E2F Transcription Factor 1 (AID 2282935); details: HepG2 Attagene cis-reporter, E2F reporter RNA transcripts; actives raise or lower the signal
Sequence of Transcription factor E2F1 (Homo sapiens) (Q01094 whole entry, looked up): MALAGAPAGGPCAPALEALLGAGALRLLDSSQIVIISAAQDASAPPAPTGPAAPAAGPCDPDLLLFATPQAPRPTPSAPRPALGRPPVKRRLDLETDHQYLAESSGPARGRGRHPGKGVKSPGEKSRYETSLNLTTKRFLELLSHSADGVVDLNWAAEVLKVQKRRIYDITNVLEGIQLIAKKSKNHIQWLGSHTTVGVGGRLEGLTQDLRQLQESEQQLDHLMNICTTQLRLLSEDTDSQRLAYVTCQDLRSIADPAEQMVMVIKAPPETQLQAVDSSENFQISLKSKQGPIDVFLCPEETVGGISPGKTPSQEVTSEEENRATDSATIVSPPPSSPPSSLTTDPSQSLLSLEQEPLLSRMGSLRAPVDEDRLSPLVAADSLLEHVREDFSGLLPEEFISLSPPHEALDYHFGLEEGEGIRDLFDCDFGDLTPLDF
How it was run: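 Measures reporter transcript levels via RT-PCR with capillary electrophoresis detection in HepG2 cells harboring cis-regulated reporter units; 24 h post-dose; bidirectional curve fitting with DMSO as baseline.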

[11] = ATG_E_Box_CIS: Attagene CIS-FACTORIAL HepG2 Assay for human Enhancer Box (E-box) (AID 2282936); details: HepG2 E-box cis-reporter transcription, actives raise or lower the signal
How it was run: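 First, HepG2 cells receive multiple cis-regulated reporter constructs by transient transfection. Next, chemicals are applied for 24 h. Finally, reporter mRNA is quantified via RT-PCR and capillary electrophoresis, with DMSO as baseline.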

[12] = ATG_M_61_CIS: Attagene CIS-FACTORIAL HepG2 Assay for M61 Transcription Factor (Internal Marker) (AID 2282937); details: HepG2 Attagene CIS-FACTORIAL M61 internal marker reporter; actives raise or lower the signal
How it was run: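 Human liver HepG2, transient MRTU transfection (cis promoter elements), 24 h compound. Total RNA → oligo(dT) RT → PCR → FAM label → HpaI → CE. Internal background marker; bidirectional fitting, DMSO = baseline.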

[13] = ATG_EGR_CIS: Attagene CIS-FACTORIAL HepG2 Assay for human Early Growth Response 1 (EGR1) (AID 2282938); details: HepG2 Attagene CIS-FACTORIAL EGR reporter mRNA; actives raise or lower the signal
How it was run: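 Transient transfection of human HepG2 with multiple cis-regulated reporter units, chemical exposure 24 h, total RNA isolated. Reverse transcription, PCR, fluorescent labelling and capillary electrophoresis quantify reporter transcripts; activity fitted bidirectionally against DMSO.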

[14] = ATG_M_19_CIS: Attagene CIS-FACTORIAL HepG2 Assay for M19 Transcription Factor (Internal Marker) (AID 2282939); details: HepG2 Attagene CIS-FACTORIAL M19 internal marker reporter; actives raise or lower the signal
How it was run: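 Chemical-treated HepG2 (24 h) with MRTU constructs; reporter transcripts detected by fluorescent RT-PCR fragment analysis on capillary electrophoresis. Internal background marker, DMSO as baseline.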

[15] = ATG_Ets_CIS: Attagene CIS-FACTORIAL HepG2 Assay for human Erythroblast Transformation Specific (ETS) (AID 2282941); details: HepG2 ETS cis-reporter transcription, actives raise or lower the signal
How it was run: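 Steps: transfect HepG2 with multiple reporter units; treat compound 24 h; isolate RNA, DNase-treat, reverse-transcribe; PCR-amplify, label with 6-FAM, digest with HpaI; separate by capillary electrophoresis. Activity fitted both directions versus DMSO.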

[16] = biological target: Hepatocyte nuclear factor 3-beta (Homo sapiens) (UniProt Q9Y261); assay: ATG_FoxA2_CIS: Attagene CIS-FACTORIAL HepG2 Assay for human Forkhead box A2 (FOXA2) (AID 2282942); details: HepG2 cis-reporter transcription factor activity, 24 h; actives raise or lower the signal
Sequence of Hepatocyte nuclear factor 3-beta (Homo sapiens) (Q9Y261 whole entry, looked up): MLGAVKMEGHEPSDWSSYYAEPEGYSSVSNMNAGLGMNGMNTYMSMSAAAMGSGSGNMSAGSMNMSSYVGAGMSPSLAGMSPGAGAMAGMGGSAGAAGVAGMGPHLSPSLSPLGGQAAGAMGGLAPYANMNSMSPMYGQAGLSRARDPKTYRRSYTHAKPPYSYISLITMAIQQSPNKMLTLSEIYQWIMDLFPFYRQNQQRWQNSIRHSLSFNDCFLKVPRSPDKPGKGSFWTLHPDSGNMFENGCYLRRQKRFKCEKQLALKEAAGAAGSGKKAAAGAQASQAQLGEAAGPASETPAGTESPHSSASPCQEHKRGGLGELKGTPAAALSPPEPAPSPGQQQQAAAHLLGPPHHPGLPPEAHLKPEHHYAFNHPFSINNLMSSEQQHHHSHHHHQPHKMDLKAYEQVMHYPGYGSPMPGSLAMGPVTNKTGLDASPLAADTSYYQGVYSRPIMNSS
How it was run: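 Transient MRTU transfection of HepG2 liver cells; 24 h treatment; total RNA → oligo(dT) RT → PCR → FAM primer extension → HpaI cut → CE. Bidirectional fit vs DMSO.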

[17] = ATG_FoxO_CIS: Attagene CIS-FACTORIAL HepG2 Assay for human Forkhead box O (FoxO) (AID 2282943); details: HepG2 Attagene cis-reporter, FoxO element, mRNA; actives raise or lower the signal
How it was run: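 Transfected HepG2 reporter cells exposed to test chemical for 24 h; reporter RNA measured by reverse transcription, PCR and fluorescent capillary electrophoresis; curves fitted for increases and decreases against DMSO.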

[18] = ATG_GATA_CIS: Attagene CIS-FACTORIAL HepG2 Assay for human GATA Binding Protein (AID 2282944); details: HepG2 GATA cis-element reporter, Attagene multiplex mRNA; actives raise or lower the signal
How it was run: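 Transfected cis-reporter HepG2 cells were treated with chemicals for 24 hours. Total RNA was then converted to cDNA, amplified with reporter-specific primers and analysed by fluorescent capillary electrophoresis, using DMSO-treated wells as baseline.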

[19] = ATG_GLI_CIS: Attagene CIS-FACTORIAL HepG2 Assay for human Zinc Finger Protein GLI1 (AID 2282945); details: HepG2, Attagene cis-factorial reporter mRNA, GLI element; actives raise or lower the signal
How it was run: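 Transiently transfected HepG2 cells report endogenous transcription factor activity via cis-element-driven reporter units. After 24 h compound exposure, reporter mRNA was measured by RT-PCR with capillary electrophoresis; bidirectional fitting against DMSO baseline.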

[20] = ATG_ERE_CIS: Attagene CIS-FACTORIAL HepG2 Assay for Estrogen Response Element (ERE) (AID 2282940); details: HepG2 ERE cis-reporter, Attagene RNA transcript; actives raise or lower the signal
How it was run: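 Human liver cells (HepG2) bearing transiently transfected, promoter-regulated reporter units were exposed 24 h. Reporter mRNA induction was detected by capillary electrophoresis of labelled RT-PCR products and fitted bidirectionally to DMSO.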

Measured: AC50

O=C1CCC(C2CCCCC2)CC1
inactive: [1] | [2] | [3] | [4] | [5] | [7] | [8] | [9] | [10] | [11] | [12] | [13] | [14] | [15] | [16] | [17] | [18] | [19]
active: [3] 100 µM and 39.3 µM | [4] 164 µM and 171 µM and 160 µM | [6] 133 µM [middle of 4 runs] | [7] 163 µM | [8] 147 µM and 156 µM | [11] 185 µM | [13] 130 µM | [15] 131 µM | [18] 187 µM

O=C=NCCCCCCN=C=O
not listed: [14]
inactive: all other assays above

Oc1ccccc1
not listed: [14] | [20]
inactive: all other assays above

O=C(Nc1ccc(Cl)cc1)Nc1ccc(Cl)c(Cl)c1
active: [1] 4.04 µM | [4] 10.5 µM | [6] 10.5 µM | [8] 5.32 µM
not listed: [9] | [14]
inactive: all other assays above

CCCCCCCCOc1ccc(C(=O)c2ccccc2)c(O)c1
active: [5] 59.1 µM
not listed: [9] | [14]
inactive: all other assays above

NCc1cccc(C2CCN(C(=O)c3ccc(C#Cc4ccccc4F)o3)CC2)c1
active: [1] 11 µM | [2] 11 µM | [3] 11 µM | [6] 11 µM | [13] 11 µM | [20] 2.81 µM
inactive: all other assays above

CCO[Si](CCCNC(N)=O)(OCC)OCC
not listed: [9] | [14]
inactive: all other assays above

O=C(O)Cc1cc(I)c(Oc2ccc(O)c(I)c2)c(I)c1
inactive: [1] | [2] | [3] | [4] | [5] | [6] | [7] | [8] | [10] | [11] | [12] | [13] | [14] | [15] | [16] | [17] | [18] | [19]
active: [6] 160 µM and 100 µM and 74.8 µM | [7] 50.9 µM | [8] 89 µM

Clc1ccccc1C(c1ccccc1)(c1ccccc1)n1ccnc1
active: [3] 17.8 µM | [4] 1.48 µM | [5] 3.01 µM | [6] 10.4 µM | [8] 11.1 µM | [13] 8.64 µM | [20] 0.438 µM | [18] 15.6 µM
not listed: [9] | [14]
inactive: all other assays above

Cc1cc(F)ccc1-c1cc(N2CC[C@@H](O)[C@H]2CO)ncc1N(C)C(=O)C(C)(C)c1cc(C(F)(F)F)cc(C(F)(F)F)c1
inactive: all assays above

C[C@]12CC[C@@H]3c4ccc(O)cc4CC[C@H]3[C@@H]1CC[C@H]2O
inactive: [1] | [2] | [4] | [5] | [6] | [7] | [8] | [10] | [11] | [12] | [13] | [15] | [16] | [17] | [18] | [19]
active: [3] 27.5 µM [middle of 4 runs] | [5] 49 µM | [11] 19.8 µM | [13] 42 µM

c1ccc(C[n+]2cccc3ccccc32)cc1
active: [3] 100 µM | [5] 69.6 µM | [6] 41.1 µM | [20] 74.1 µM
not listed: [9] | [14]
inactive: all other assays above
